# According to PubChem BioAssay AID1222 (Sanford-Burnham Center for Chemical Genomics, 2008):
# The campaign covered roughly 190,000 compounds. Fewer than 10 were called active.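 The calls were made as follows: active = EC50 below 50 µM in the dose-response confirmation; inactive = the rest.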 A selection follows. Results with a measured potency or affinity are listed apart.
# Test: rescue of cells from ER stress-induced death, primary screen, 384-well, CSM14.1, thapsigargin, ATP luminescence (AID 1222);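 also: death triggered by thapsigargin at about 15 µM added after 2 h compound pretreatment; cell ATP read after overnight thapsigargin exposure of roughly 18 to 22 hours; reference of the scale not given here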
# Details: CSM14.1 thapsigargin-induced death rescue, at 20 µM, hits give high values
row,SMILES,cellular ATP content (survival)
1,Cc1ccc(-c2nc(CSCC(=O)N3CCN(c4ccccn4)CC3)c(C)o2)cc1,-0.2% (inactive)
2,COc1ccccc1OCc1ccc(C(=O)NCC(C)C)o1,2.9% (inactive)
3,COc1cccc(CN=C2Nc3ccccc3CS2)c1,0.2% (inactive)
4,O=C(Nc1cc(C(F)(F)F)ccc1N1CCOCC1)c1cccc(F)c1,0.4% (inactive)
5,O=C(Nc1ccccc1)c1nn(-c2ccccc2)c(=O)cc1C(F)(F)F,2% (inactive)
6,COc1ccccc1C(C)N(C)Cc1nc(COc2ccccc2)no1 (configuration not stated),-1.1% (inactive)
7,COc1ccc(CCN(Cc2cccs2)S(=O)(=O)c2ccc(S(=O)(=O)N3CCCCCC3)cc2)cc1OC,-1.5% (inactive)
8,CN1CCc2c(OCC(=O)N3N=C(c4cccs4)CC3c3ccc(F)cc3)cccc2C1=O (configuration not stated),1.4% (inactive)
9,O=C1c2cccc(OCC(=O)N3N=C(c4cccs4)CC3c3ccc(F)cc3)c2CCN1Cc1ccccc1 (configuration not stated),-2.7% (inactive)
10,CC(C)OP(=O)(OC(C)C)C(Nc1ccccc1)c1ccccc1C(F)(F)F (configuration not stated),2.8% (inactive)
11,CCOC(=O)c1c(NC(=O)C[n+]2ccc(N(C)C)cc2)sc(C)c1C,-2% (inactive)
12,Cn1cc(Cl)c(C(=O)NNC(=S)NC2CCCCC2)n1,1.1% (inactive)
13,COC(=O)c1sc2ccccc2c1-n1cccc1C(=O)C(=O)Nc1ccc(OC)cc1,4.6% (inactive)
14,COc1ccc(/C=C(/NC(=O)c2ccccc2)c2nc3ccc(Cl)cc3[nH]2)cc1OC,1.1% (inactive)
15,Cc1ccccc1NS(=O)(=O)c1cc(C(=O)N2CCc3ccccc3C2)ccc1C,0.4% (inactive)
16,CC(C)(C)C(=O)Nc1nc(=S)ss1,0% (inactive)
17,CCn1c(NCc2ccc3c(c2)OCO3)nc2ccccc21,-1% (inactive)
18,CCOC(=O)c1cnc(-n2nc(C)cc2C)nc1Nc1ccc2c(c1)OCO2,-1.2% (inactive)
19,CCn1cc(C(=O)O)c(=O)c2cc(S(=O)(=O)N(C)C)ccc21,-1.2% (inactive)
20,O=C(Nc1ccc(N2CCOCC2)cc1)c1ccc(Cl)nc1,-0.7% (inactive)
21,CCOc1ccccc1NC(=O)COC(=O)C(CC)c1ccccc1 (configuration not stated),0.7% (inactive)

row,SMILES,cellular ATP content (survival)
1,CCCCP(=O)(CCCC)c1ccccc1C(=O)O,-0.7% (inactive)
2,O=C(OCc1cc(=O)n2c(n1)sc1ccccc12)c1ccc(O)cc1O,-1.2% (inactive)
3,COc1ccc(NC(=S)Nc2ccc(S(N)(=O)=O)cc2)c(OC)c1,-0.3% (inactive)
4,CC(=O)c1c(C)nc2ccc(Br)cc2c1C(=O)O,0.7% (inactive)
5,COc1cccc(C2CC(c3cccs3)=NN2C(=S)Nc2ccccc2)c1OC (configuration not stated),2.5% (inactive)
6,COc1ccc(S(=O)(=O)N2CCC(C(=O)N3CCc4ccccc4C3)CC2)cc1Cl,0.7% (inactive)
7,CCOC(=O)c1cc2c(=O)n3ccccc3nc2n(Cc2ccccc2Cl)c1=N,-1.3% (inactive)
8,CCCCNS(=O)(=O)c1ccc(S(=O)(=O)NCc2ccncc2)cc1,-1.8% (inactive)
9,Cc1nc(N2CCC(C(N)=O)CC2)c2c(-c3cccs3)csc2n1,-2.2% (inactive)
10,CCOC(=O)C1=C(C)Nc2ccccc2N=C1NC(=O)CCCN1C(=O)c2ccccc2C1=O,-1.5% (inactive)
11,COc1cc([N+](=O)[O-])ccc1NC(=O)c1cccc(NC(=O)C(C)C)c1,2.2% (inactive)
12,COC(=O)C1=NN(C(C)=O)C2(CC(=O)N(c3cccc(C)c3)C2=O)C1 (configuration not stated),-0.1% (inactive)
13,CCN(C(=O)COc1ccccc1)C1CCCCC1,-1.5% (inactive)
14,O=C(Nc1nnc(-c2ccco2)o1)c1ccc2ccccc2c1,11.1% (inactive)
15,Cc1cc(NC(=O)CCC(=O)N(CC(=O)NC2CCCC2)c2ccccc2)no1,0.5% (inactive)
16,O=c1cc(COn2nnc3ccc(C(F)(F)F)cc32)nc2sccn12,-1.8% (inactive)
17,O=C(Nc1ccc2nc(-c3cccnc3)[nH]c2c1)C12CC3CC(CC(C3)C1)C2,-3.6% (inactive)
18,c1ccc(-c2nccc(-c3ccc(-n4cnc5ccccc54)cc3)n2)cc1,-0.9% (inactive)
19,Cc1ccc(/C(O)=C2\C(=O)C(=O)N(CCc3c[nH]c4ccccc34)C2c2cccnc2)cc1 (configuration not stated),1.1% (inactive)
20,CCCN1C(=O)/C(=C/c2ccc(N3CCCC3)c(C)c2)NC1=S,-2% (inactive)
21,CCN1C(=O)/C(=C/c2ccc(N3CCCC3)cc2)NC1=S,0.3% (inactive)

row,SMILES,cellular ATP content (survival)
1,O=C(COC(=O)CCNS(=O)(=O)c1ccc2c(c1)OCCO2)NC1CCCc2ccccc21 (configuration not stated),-0.1% (inactive)
2,CCc1nnc(NC(=O)CCC(=O)NC2CCCCC2)s1,-0.3% (inactive)
3,CCCCNC(=O)Cc1ccc(Br)cc1,0.7% (inactive)
4,CC1CCC2C(=O)N(c3ccc(Cc4ccncc4)cc3)C(=O)C2C1 (configuration not stated),0.4% (inactive)
5,CC1(C(=O)NCCN2CCOCC2)C=CC2(CCCCC2)N1C(=O)c1ccccc1 (configuration not stated),-4.5% (inactive)
6,CC(=O)OCc1cc(-c2nn(C)c(=O)c3ccccc23)ccc1C,1.5% (inactive)
7,O=C(N/N=C/c1ccccc1OC(F)F)C1=COCCO1,0.4% (inactive)
8,O=S1(=O)C=CC(Sc2nc3ccccc3[nH]2)C1 (configuration not stated),7.3% (inactive)
9,Cc1ccc(S(=O)(=O)N2CCN(C(C)CC(=O)O)CC2)cc1 (configuration not stated),-0.8% (inactive)
10,O=C(OCCCC(=O)N1CCOCC1)c1ccccc1,-1% (inactive)
11,COc1cc(CN(C(=S)NCC(=O)NC2CCCC2)C2CCCC2)cc(OC)c1OC,0.8% (inactive)
12,CCOc1ccc(Nc2nc(Cc3nnc(SCC(=O)NC4CCCCC4)n3C)cs2)cc1,-0.1% (inactive)
13,COc1ccc(C(=O)OCC(=O)N(C)C2CCS(=O)(=O)C2)cc1S(=O)(=O)N1CCCc2ccccc21 (configuration not stated),1.7% (inactive)
14,COc1ccc2c(c1)N(C(=O)CSc1n[nH]c(C)n1)C(C)(C)C=C2C,5.3% (inactive)
15,COc1ccc(/C=C/C(=O)OCC(=O)Nc2cc(C(F)(F)F)ccc2Cl)cc1,-2.1% (inactive)
16,Cc1cc(C)c(C(=O)CN2C(=O)NC3(CCCCC3)C2=O)cc1C,-0.6% (inactive)
17,COc1ccc(S(=O)(=O)Oc2cccc(/C=N/N=C3/NC(=O)C(CC(=O)O)S3)c2)cc1 (configuration not stated),7.5% (inactive)
18,CCCN1CCC(NC(=O)Nc2cc(Cl)ccc2OC)CC1,0.1% (inactive)
19,CC(=O)N1CCN(c2ccc([N+](=O)[O-])c(NCc3cccnc3)c2)CC1,-0.8% (inactive)
20,N#Cc1cc(-c2ccccc2)nc(Oc2ccc(Cl)cc2)n1,-1.2% (inactive)
21,CCCn1nc2cc(C(=O)NCc3ccc(OC(F)(F)F)cc3)ccc2c1OCC,-1.1% (inactive)

row,SMILES,cellular ATP content (survival)
1,Cc1ccc(S(=O)(=O)c2nc(-c3ccccc3)oc2NCc2cccnc2)cc1,3.8% (inactive)
2,Cc1ccc(Nc2nc(-c3ccc(S(=O)(=O)N4CCOCC4)cc3)cs2)cc1Cl,-1.8% (inactive)
3,CC(C)(C)N/N=C/c1c(O)n(-c2ccc(Cl)cn2)c(=O)c2ccccc12,-1.2% (inactive)
4,O=C(Nc1cccc(C2OCCCO2)c1)c1cccs1,-3.3% (inactive)
5,O=C(c1ccc2ccccc2c1)c1c[nH]cc1-c1ccccc1,0.1% (inactive)
6,CC12COC3(C(=O)Nc4ccccc4)CC1CCC32C (configuration not stated),0.2% (inactive)
7,Cc1ccccc1NC(=O)C12CC3CCC1(C)C3(C)CO2 (configuration not stated),3.2% (inactive)
8,CN(C1CCCCC1)S(=O)(=O)c1ccc(NC(=O)CCC(=O)O)cc1,-1.8% (inactive)
9,O=C(N[C@@H](Cc1ccccc1)C(=O)O)c1cccnc1,-0.2% (inactive)
10,O=[N+]([O-])c1ccc(Nc2nc(Cl)nc(NCCO)n2)cc1,-0.9% (inactive)
11,Cc1ccc(S(=O)(=O)N2CCN(C(=O)CSc3nnc(C)c(=O)[nH]3)CC2)cc1,0.3% (inactive)
12,O=C(NC(=S)N1CCN(c2ccccn2)CC1)c1ccco1,-0.1% (inactive)
13,COc1ccccc1NC(=O)C/C(C)=N/NC(=O)COc1c(Br)cc(Br)cc1OC,2.1% (inactive)
14,CCC(=O)N1CCc2cc(S(=O)(=O)CCC(=O)Nc3ccc(CC)cc3)ccc21,-3.3% (inactive)
15,O=c1[nH]c(CSc2nnc(-c3ccccc3)n2C2CCCCC2)nc2ccccc12,0.3% (inactive)
16,CC1C(c2ccccc2)=[N+]([O-])C2(CCCCC2)N1O (configuration not stated),-0.2% (inactive)
17,Cn1c(=O)c2c(nc(CN3CCN(Cc4ccccc4)CC3)n2CCN2CCOCC2)n(C)c1=O,2.6% (inactive)
18,CCOc1ccccc1-n1c(SCC(=O)Nc2nccs2)nnc1-c1ccoc1C,1.4% (inactive)
19,O=c1[nH]c(CCC2CCCC2)nc2ccccc12,-3.1% (inactive)
